Assay [1] can be described thus: qHTS assay to identify small molecule agonists of the RXR signaling pathway - cell viability counter screen (AID 1159529). Note: nearly all actives have a fitted effect of over 50% in size. Note: potency is the fitted concentration of half-maximal effect. An outline of the steps:
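Compounds dissolved in DMSO were pinned onto HEK 293T cells carrying a beta-lactamase reporter under RXR-alpha control and incubated 16 hr. Cytotoxicity was then quantified by CellTiter-Glo luminescence.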
(In general: Quantitative high-throughput screening tests each substance at several concentrations.)

Assay [2] can be described thus: qHTS assay to identify small molecule antagonists of the retinoid acid receptor (RAR) signaling pathway - cell viability counter screen (AID 1159551). Note: nearly all actives have a fitted effect of over 35% in size. Note: potency is the fitted concentration of half-maximal effect. An outline of the steps:
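C3RL4 cells were seeded overnight at 37 C, then treated with compounds plus 1 uM (final) retinol for 6 h at 37 C. Viability was read as ATP by CellTiter-Glo luminescence after 30 min at room temperature.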

Assay [3] can be described thus: qHTS assay to identify small molecule antagonists of the estrogen related receptor (ERR) signaling pathway from Tox21 library - cell viability counter screen (AID 1224834). Note: nearly all actives have a fitted effect of over 30% in size. Note: potency is the fitted concentration of half-maximal effect. An outline of the steps: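 ERR reporter cells were plated 6 h before compound addition, then exposed to test compounds in DMSO for 17.5 h at 37 C. Viability was read as CellTiter-Fluor fluorescence after a 30-minute incubation at 37 C.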

The nature of assay [4]: qHTS assay to identify small molecule agonists of the constitutive androstane receptor (CAR) signaling pathway - cell viability counter screen (AID 1224836). Note: nearly all actives have a fitted effect of over 45% in size. Note: potency is the fitted concentration of half-maximal effect. An outline of the steps:
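23 h treatment, 37 C, 5% CO2. Cell line: HepG2 stably expressing hCAR with a CYP2B6-2.2kb construct. Co-treatment: PK11195, 0.75 uM final. Read-out: CellTiter-Fluor fluorescence intensity.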

A short description of assay [5]: qHTS assay to identify small molecule antagonists of the constitutive androstane receptor (CAR) signaling pathway - cell viability counter screen (AID 1224837). Note: nearly all actives have a fitted effect of over 45% in size. Note: potency is the fitted concentration of half-maximal effect. An outline of the steps:
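HepG2 cells stably expressing hCAR and a CYP2B6-2.2kb reporter were plated and pre-incubated 4 hr at 37 C/5% CO2, then given compounds at 15 concentrations plus 50 nM CITCO (final). After 23 hr, viability was read by CellTiter-Fluor fluorescence.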

The nature of assay [6]: qHTS assay to identify small molecule antagonists of the estrogen related receptor signaling pathway with the pleiotropic PPARgamma coactivator (PGC) from Tox21 10K library - cell viability counter screen (AID 1224840; active = well fitted cell-killing curve with a large enough effect in the repeat runs, not every such curve was filed as active; note: nearly all actives have a fitted effect of over 40% in size; note: potency is the fitted concentration of half-maximal effect). In a few lines: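 PGC/ERR cells were seeded at 2,000 cells/well and left 6 hours at 37 C/5% CO2 before pin-tool addition of compounds in DMSO. After 17.5 hours at 37 C, CellTiter-Fluor was added and fluorescence read 30 minutes later.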

Assay [7] is described as follows: qHTS assay to identify small molecule antagonists of the retinoic acid receptor (RAR) signaling pathway (AID 1159552; note: nearly all actives have a fitted effect of over 50% in size; note: potency is the fitted concentration of half-maximal effect). An outline of the steps:
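Test chemicals and DMSO controls were pin-transferred onto C3RL4 cells a day after seeding; retinol (1 uM final) followed at once. Luminescent reporter output was quantified after 6 hr of co-incubation and 30 min with detection reagent.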

A short description of assay [8]: qHTS assay to identify small molecule agonists of the retinoic acid receptor (RAR) signaling pathway (AID 1159553). An outline of the steps: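 C3RL4 cells carrying a RARE luciferase reporter were plated overnight at 37 C, then exposed to compounds in DMSO for 6 hr at 37 C and 5% CO2. Luminescence was read 30 min after luciferase reagent addition at room temperature.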

Assay [9] can be described thus: qHTS assay to identify small molecule antagonists of the estrogen related receptor (ERR) signaling pathway - cell viability counter screen (AID 1224818).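 Note: series mostly up to about 46 µM; viability measured after 17.5 h of compound exposure.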 In a few lines: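 ERR reporter cells plated 6 h at 37 C/5% CO2, then compounds in DMSO pin-transferred and incubated 17.5 h at 37 C. Viability read as CellTiter-Fluor fluorescence after 30 min at 37 C.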
The nature of assay [10]: qHTS assay to identify small molecule antagonists of the estrogen related receptor signaling pathway with the pleiotropic PPARgamma coactivator (PGC) cell viability counter screen (AID 1224822; note: series mostly up to about 46 µM). An outline of the steps:
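PGC/ERR cells were seeded at 2,000 cells/well, rested 6 h at 37 C/5% CO2, then given compounds in DMSO by pin tool and incubated 17.5 h at 37 C. Viability came from CellTiter-Fluor fluorescence after 30 min.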

Assay [11] addresses Nuclear receptor subfamily 1 group I member 3 (Homo sapiens) (UniProt Q14994). In words: qHTS assay to identify small molecule antagonists of the constitutive androstane receptor (CAR) signaling pathway (AID 1224838). Note: nearly all actives have a fitted effect of over 40% in size. Note: potency is the fitted concentration of half-maximal effect. In a few lines: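 HepG2 cells stably co-transfected with hCAR and a CYP2B6-2.2kb luciferase reporter were seeded 4 h before compound addition at 15 concentrations. Cells were stimulated with 50 nM CITCO (final) for 24 h at 37 C; luciferase luminescence was then read.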

For assay [12] the target is unchanged. In words: qHTS assay to identify small molecule agonists of the constitutive androstane receptor (CAR) signaling pathway (AID 1224839). Note: nearly all actives have a fitted effect of over 15% in size. Note: potency is the fitted concentration of half-maximal effect. In a few lines: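 Compounds tested at 15 concentrations on HepG2 cells stably harbouring hCAR and CYP2B6-2.2kb reporter constructs, co-treated with PK11195 (0.75 uM final), 24 h at 37 C; luminescent reporter signal quantified.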

Assay [13] concerns the target Luciferin 4-monooxygenase (Photinus pyralis) (UniProt P08659). In words: qHTS assay to identify small molecule inhibitors of firefly luciferase (AID 1224835). Note: series mostly up to about 120 µM; nearly all actives have a fitted effect of over 25% in size. In a few lines:
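Quantitative HTS format; KM concentrations of both substrates. Purified P. pyralis FLuc activity quantified from luminescence images.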

Assay [14] is described as follows: qHTS assay to identify small molecule antagonists of the estrogen related receptor signaling pathway with the pleiotropic PPARgamma coactivator (PGC) from Tox21 10K library (AID 1224841; call rule not given here; note: actives are mostly falling curves and most rising ones were filed inactive; nearly all actives have a fitted effect of over 50% in size; note: potency is the fitted concentration of half-maximal effect). In a few lines:
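PGC/ERR reporter cells were seeded at 2,000 cells/well and held 6 hours at 37 C/5% CO2 before pin-tool addition of compounds in DMSO. After 18 hours at 37 C, One-Glo was added and luminescence read after 30 minutes at room temperature.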

Assay [15] in a line: qHTS assay to identify small molecule agonists of the estrogen related receptor signaling pathway with the pleiotropic PPARgamma coactivator (PGC) from Tox21 10K library (AID 1224842). Note: nearly all actives have a fitted effect of over 15% in size. In a few lines: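 PGC/ERR reporter cells (NTP line) were seeded 2,000 per well, rested 6 h at 37 C/5% CO2, then pin-dosed with compounds in DMSO for 18 h at 37 C; luciferase read by One-Glo luminescence after 30 min at room temperature.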

Assay [16] deals with Thyrotropin receptor (Homo sapiens) (UniProt P16473). In words: qHTS assay to identify small molecule agonists of the thyroid stimulating hormone receptor (TSHR) signaling pathway (AID 1224843; calls by dose curve; note: nearly all actives have a fitted effect of over 45% in size; note: potency is the fitted concentration of half-maximal effect). An outline of the steps: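 Cell line HEK293 with TSHR; density 800/well. Exposure 30 min RT. Readout HTRF cAMP (cAMP-d2/anti-cAMP-cryptate), 1 h RT before reading.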
A short description of assay [17]: qHTS assay to identify small molecule agonists of the estrogen related receptor (ERR) signaling pathway (AID 1224820). In a few lines:
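Cells: ERR line from NTP, 2,000/well. Pre-incubation 6 h, 37 C/5% CO2. Compound (DMSO) pin transfer, 18 h 37 C. One-Glo, 30 min RT, luminescence.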

A short description of assay [18]: qHTS assay to identify small molecule agonists of the estrogen related receptor signaling pathway with the pleiotropic PPARgamma coactivator (PGC) (AID 1224823). In a few lines: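 Steps: plate PGC/ERR cells at 2,000 cells/well; incubate 6 h, 37 C/5% CO2; pin-transfer compounds (DMSO); incubate 18 h, 37 C; add One-Glo; 30 min RT; read luminescence.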

Structures are written as SMILES. Inconclusive results are not listed. Active and inactive are the calls of the source. Unless noted, calls come from the whole dose curve; as a rule, active = well fitted curve in the direction sought with a large enough effect in the repeat runs; inconclusive = weak or mixed curves; inactive = no such curve, though single readings can be large; an effect the other way counts as inactive or inconclusive.

Consider nine compounds from PubChem BioAssay (Tox21).

Luciferin 4-monooxygenase (Photinus pyralis), sequence (P08659 whole entry, looked up): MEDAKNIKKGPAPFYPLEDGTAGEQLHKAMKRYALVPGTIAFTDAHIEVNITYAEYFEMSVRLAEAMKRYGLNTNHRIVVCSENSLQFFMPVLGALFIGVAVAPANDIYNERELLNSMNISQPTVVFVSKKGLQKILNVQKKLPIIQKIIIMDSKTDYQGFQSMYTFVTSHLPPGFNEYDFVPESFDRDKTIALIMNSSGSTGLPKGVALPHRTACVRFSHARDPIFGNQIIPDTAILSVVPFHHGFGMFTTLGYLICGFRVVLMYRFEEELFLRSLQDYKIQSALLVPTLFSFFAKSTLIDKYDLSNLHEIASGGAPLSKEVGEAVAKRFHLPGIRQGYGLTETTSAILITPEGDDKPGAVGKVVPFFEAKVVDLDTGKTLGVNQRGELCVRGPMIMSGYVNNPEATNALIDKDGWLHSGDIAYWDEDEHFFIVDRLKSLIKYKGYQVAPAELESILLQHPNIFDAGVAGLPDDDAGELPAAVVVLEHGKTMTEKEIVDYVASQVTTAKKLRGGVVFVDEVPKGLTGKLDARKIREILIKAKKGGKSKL
Nuclear receptor subfamily 1 group I member 3 (Homo sapiens), sequence (Q14994 whole entry, looked up): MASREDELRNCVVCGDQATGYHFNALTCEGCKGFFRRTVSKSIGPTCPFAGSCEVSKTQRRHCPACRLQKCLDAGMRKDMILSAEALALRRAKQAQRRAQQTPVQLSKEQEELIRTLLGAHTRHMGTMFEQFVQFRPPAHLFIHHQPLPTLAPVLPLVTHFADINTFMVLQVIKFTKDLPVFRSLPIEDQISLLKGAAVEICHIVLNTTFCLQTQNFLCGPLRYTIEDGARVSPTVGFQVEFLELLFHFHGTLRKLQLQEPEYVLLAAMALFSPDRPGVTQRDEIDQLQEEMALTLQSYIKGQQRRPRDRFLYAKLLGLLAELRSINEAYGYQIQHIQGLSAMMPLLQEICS
Thyrotropin receptor (Homo sapiens), sequence (P16473 whole entry, looked up): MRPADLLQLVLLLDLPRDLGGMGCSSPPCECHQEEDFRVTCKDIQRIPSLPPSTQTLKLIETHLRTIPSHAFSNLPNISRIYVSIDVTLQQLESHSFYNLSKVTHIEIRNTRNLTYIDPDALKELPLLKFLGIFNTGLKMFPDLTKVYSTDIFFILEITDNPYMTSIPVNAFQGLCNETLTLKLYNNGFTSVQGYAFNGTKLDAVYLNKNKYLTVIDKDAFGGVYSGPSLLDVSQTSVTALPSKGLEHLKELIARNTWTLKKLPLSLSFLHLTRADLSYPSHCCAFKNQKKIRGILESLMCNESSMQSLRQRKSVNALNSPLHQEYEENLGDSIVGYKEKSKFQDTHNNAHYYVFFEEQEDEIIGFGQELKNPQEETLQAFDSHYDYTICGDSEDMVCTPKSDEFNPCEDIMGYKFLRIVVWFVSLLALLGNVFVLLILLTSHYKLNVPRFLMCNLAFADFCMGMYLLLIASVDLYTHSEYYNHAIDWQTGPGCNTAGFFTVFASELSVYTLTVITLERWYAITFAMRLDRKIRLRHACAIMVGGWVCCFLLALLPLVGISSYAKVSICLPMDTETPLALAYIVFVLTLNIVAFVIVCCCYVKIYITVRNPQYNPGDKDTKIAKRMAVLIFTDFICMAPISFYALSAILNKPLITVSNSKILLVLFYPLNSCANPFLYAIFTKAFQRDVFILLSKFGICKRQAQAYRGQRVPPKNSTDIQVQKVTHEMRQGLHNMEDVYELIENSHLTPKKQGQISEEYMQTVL

Take `CC(=O)[O-].CC(=O)[O-].[Hg+2]`: the Potency in assay [1] was 2.75 µM (active); in [2] it was 4.33 µM (active); in assay [3], 3.86 µM (active); in assay [4] it was 7.7 µM (active); in [5] it was 4.86 µM (active); in assay [6] it was 2.73 µM (active).
For the compound `CCCCCCCCCCCCCC[P+](CCCCCC)(CCCCCC)CCCCCC` (tested in a mixture with another compound), the Potency is 9.77 µM (active) in assay [1]; 27.3 µM (active) in assay [2]; 24.3 µM (active) in assay [3]; 17.2 µM (active) in assay [4]; 17.2 µM (active) in assay [5]; 24.3 µM (active) in assay [6].
Regarding `O=[N+]([O-])O.O=[N+]([O-])O.[Cd]`, the Potency in assay [1] is 43.6 µM (active); in assay [3], 9.69 µM (active); in assay [4], 7.7 µM (active); in assay [5] it was 6.11 µM (active); in assay [6] it was 3.06 µM (active). Besides, the Potency result in [2] is “inactive”.
On to `CCCSP(=O)(OCC)SCCC`, for which the Potency entry in assay [1], in assay [7], in assay [8], in assay [10], in assay [3] and in [4] was “inactive” in each case. The Potency entry in [5], in assay [11] and in assay [6] was “inactive” in each case. In addition, the call in assay [9] was inactive. In addition, the Potency in assay [12] was 25.2 µM (active).
Regarding `COc1cc(C=O)cc2c1[C@H](COC(N)=O)[C@]1(OC(C)=O)ON2C[C@H]2[C@@H]1N2C(C)=O`, the Potency entry in assay [1], in assay [2], in assay [13], in assay [12], in assay [6] and in assay [15] was “inactive” in each case. The Potency result in [16] was “inactive”. The Potency is 0.611 µM (active) in assay [4], 0.433 µM (active) in assay [5], 48.6 nM (active) in assay [11] and 1.93 µM (active) in assay [14].
In the case of `C[C@]12CC[C@@H]3c4ccc(OC(=O)N(CCCl)CCCl)cc4CC[C@H]3[C@@H]1CC[C@@H]2O`, the Potency entry in assay [1], in [2], in assay [3], in assay [13], in [5] and in assay [11] was “inactive” each time. Besides, the Potency entry in assay [12], in assay [6], in assay [15] and in assay [16] was “inactive” each time.
Turning to `C=CCC1=C(C)C(OC(=O)C2C(C=C(C)C)C2(C)C)CC1=O` (stereo unspecified), the Potency in assay [1] is 58.3 µM (active); in assay [7], 61.1 µM (active); in assay [12] it was 16.3 µM (active); in [14], 20.5 µM (active). The Potency entry in assay [8], in [10], in [13], in [5], in assay [11] and in assay [15] was “inactive” in each case. Also, the result in [9], in assay [17] and in assay [18] was inactive.
For the compound `O=C/C(Cl)=C(/Cl)C(=O)O`, the Potency result in assay [1], in assay [2], in assay [3], in [13], in [5] and in assay [11] was “inactive” throughout. Besides, the Potency result in assay [12], in [6], in [14], in assay [15] and in assay [16] was “inactive” each time.
With `COP(=O)(OC)SCn1c(=O)oc2cc(Cl)cnc21`, the Potency result in [1], in assay [2], in assay [13], in assay [12] and in [6] was “inactive” in each case. Moreover, the Potency in assay [4] was 30.6 µM (active); in assay [16], 24.3 µM (active).
